High-throughput results deposited in PubChem by Buhrlage Lab, Dana-Farber Cancer Institute and Novartis Institutes for BioMedical Research (Cambridge, Mass).
Rows were chosen to be rich in hits. Some 11% of all compounds tested hit in one or more screens of this group.
USP30 block = inhibitors of human USP30 deubiquitinase; Ubiquitin carboxyl-terminal hydrolase 30 (Homo sapiens), Q70CQ3; purified USP30, Ub-rhodamine cleavage fluorescence; inhibition, % at 25 µM; actives 5.3% (n = 47,000)
USP17 block = inhibitors of human USP17 deubiquitinase; Ubiquitin carboxyl-terminal hydrolase 17-like protein 5 (Homo sapiens), A8MUK1; inhibition, % at 50 µM; actives 6.5% (n = 47,000); purified USP17, Ub-rhodamine cleavage fluorescence, 3 h
Target sequence (A8MUK1 whole entry, looked up): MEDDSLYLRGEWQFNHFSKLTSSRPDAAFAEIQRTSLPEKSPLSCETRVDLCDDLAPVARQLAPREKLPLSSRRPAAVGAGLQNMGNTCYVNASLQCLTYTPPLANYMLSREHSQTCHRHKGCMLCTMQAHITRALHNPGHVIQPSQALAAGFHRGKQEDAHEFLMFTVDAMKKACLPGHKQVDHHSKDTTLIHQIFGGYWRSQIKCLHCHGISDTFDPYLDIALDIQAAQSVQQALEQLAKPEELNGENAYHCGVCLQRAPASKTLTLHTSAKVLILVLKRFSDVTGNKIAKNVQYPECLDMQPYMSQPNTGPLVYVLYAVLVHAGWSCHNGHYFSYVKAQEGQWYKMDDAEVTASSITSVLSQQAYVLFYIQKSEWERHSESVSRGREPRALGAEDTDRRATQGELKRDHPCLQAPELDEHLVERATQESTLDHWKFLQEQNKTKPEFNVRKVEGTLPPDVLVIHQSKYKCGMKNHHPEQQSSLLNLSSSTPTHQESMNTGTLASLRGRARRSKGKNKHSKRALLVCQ
USP28 inh = inhibitors of human USP28 deubiquitinase. Ubiquitin carboxyl-terminal hydrolase 28 (Homo sapiens), Q96RU2. purified USP28, Ub-rhodamine cleavage fluorescence, 30 min. AID 1645857, 2021. actives 3% (n = 47,000). inhibition, % at 25 µM
* marks the source's active call; other numbers are inactive results; i = inactive; . = no result given. No stated cut-off is given here; in the data, active means inhibition above about 30%; inactive means the rest.

SMILES	USP30 block	USP17 block	USP28 inh
CCOC(=O)c1c(NC(=O)c2cc(N)ccc2N2CCC(Cc3ccccc3)CC2)sc2c1CCCC2	10	11	8
CN(C)c1cc(C(=O)NC2CCCCC2)nc2ccnn12	-18	0	-8
COc1ccccc1-n1c(SCC(=O)N2CCc3ccccc32)nnc1-c1ccncc1	0	3	3
COCCn1c(=O)[nH]c2cc(C(=O)N3CCC(O)(c4cccc(C(F)(F)F)c4)CC3)ccc2c1=O	1	5	2
CC(=O)c1ccc(N(C(=O)c2cnccn2)C(C(=O)NC2CCCCC2)c2ccc(F)cc2)cc1 (stereo not drawn)	-22	-7	-13
COc1ccccc1N(C)S(=O)(=O)c1ccc(C(=O)NCCc2ccc(F)cc2)cc1	4	-3	-5
COc1cccc(CN2CCn3nc(-c4ccccc4OC)cc3C2)c1	-1	14	11
COc1ccc(NC(=O)C(=O)NCCN2CCN(C(=O)c3c(F)cccc3F)CC2)cc1	33*	6	12
Cc1ccc(CNC(=O)C2CCCN(c3ccc4nncn4n3)C2)cc1 (stereo not drawn)	-8	-1	0
CCn1ccc2c(cc(C(=O)Nc3ccccc3C)n2C)c1=O	-1	.	16
O=C(c1cscn1)N1CCC2(CCCN2Cc2ccc(Cl)cc2)C1 (stereo not drawn)	6	3	0
Cn1c(=O)c2c(SCC(=O)NCc3ccc4c(c3)OCO4)nc(-c3ccc([N+](=O)[O-])cc3)nc2n(C)c1=O	31*	27	2
O=C(NCCc1ccccc1)c1nc(-c2ccc3cc[nH]c3c2)no1	7	48*	6
COc1ccc(NC(=O)c2[nH]nc3c2COc2ccccc2-3)c(OC)c1	10	77*	21
COc1ccccc1NC(=O)c1cnc2c(c1)c(=O)n(C)c(=O)n2-c1ccccc1	2	0	-6
CN(C)c1ccc(CNc2nn3c(-c4cccnc4)cnc3s2)cc1	91*	63*	67*
Cc1cc(-c2cccc(S(=O)(=O)N3CCOCC3)c2)n2c(nc3ccccc32)c1C#N	i	-101	-233
O=C(c1ccc(OC(F)(F)F)cc1)N1CCN(c2nc(-c3cccs3)ns2)CC1	2	2	-7
COCC(=O)N1CCCC(c2cncc(-c3ccnn3C)n2)C1 (stereo not drawn)	0	-3	-1
O=C(O)c1ccccc1NC1SC(=O)N(Cc2ccccc2)C1=O (stereo not drawn)	23	19	20
Cc1ccc2nc3c(cc2c1)CN(Cc1ccco1)C(=O)O3	2	18	-2
COc1ccc(CCn2c(-c3ccc(C)cc3)nc3c(c(=O)c4ccccc4n3C)c2=O)cc1	-28	-13	-7
CC(c1ccccc1)c1nc(-c2ccc(=O)[nH]c2)no1 (stereo not drawn)	8	-2	61*
CCn1ccc(C(=O)N2CCCn3nc(-c4ccc(C)cc4)cc3C2)n1	7	0	7
N#Cc1ccccc1-c1ccccc1C(=O)NC1CCCCC1	-5	-9	-8
SMILES	USP30 block	USP17 block	USP28 inh
Cc1ccc(CC(=O)N2CCC(c3cc(N)on3)CC2)cc1	-2	-6	-10
O=C(c1cccc2cccnc12)N1CCCn2nnc(COCC3CC3)c2C1	18	15	16
O=C(NCCc1ccc(F)cc1)c1csc2c1CCCC2	15	5	22
CCOc1ccc(C(=O)N2CCC(c3nc(C)ncc3-c3cc(C)no3)CC2)o1	36*	11	15
Cc1ccccc1-c1noc(-c2cccn(CC(=O)Nc3ccccc3F)c2=O)n1	-36	8	-24
CS(=O)(=O)c1ccccc1C(=O)NCCC(c1ccccc1)c1ccccc1	21	-1	3
Cc1c(C(=O)NCCCN2CCOCC2)oc2ccc3c(c12)C(=O)CC(C)(c1ccc(Cl)cc1)O3 (stereo not drawn)	19	10	42*
O=C(Cn1cc(S(=O)(=O)Cc2c(F)cccc2Cl)c2ccccc21)N1CCCCCC1	0	1	-7
CCN(CC)S(=O)(=O)c1ccc2c(c1)nc(CCC(=O)Nc1ccc(C)c(Cl)c1)n2CC	39*	-12	-5
COc1cccc(CNC(=O)Cc2cccc3ccccc23)c1	-55	7	0
COc1ccc(C2CC(=O)N(Cc3ccccc3F)c3ccccc3S2(=O)=O)cc1OC (stereo not drawn)	-59	36*	0
O=C1CC(C(=O)Nc2cccc(F)c2)n2nc(SCc3ccccc3)nc2N1 (stereo not drawn)	43*	1	16
O=C(COC(=O)C(Cc1c[nH]c2ccccc12)NC(=O)c1ccc(F)cc1)NCc1ccc(F)cc1 (stereo not drawn)	-3	9	-4
Cc1cccc(C)c1NC(=O)C1(N(Cc2ccco2)C(=O)c2ccccc2F)CCCCC1	36*	14	11
COC[C@H]1CCCN1C(=O)CC[C@H]1CNC(=O)[C@@H]2[C@@H](CCN2C2CCOCC2)N1C	29	-38	31*
O=C(Nc1nc2c(s1)COCC2)c1cc(-c2ccco2)[nH]n1	-22	73*	64*
COc1cccc(-n2nnc(-c3nnc(-c4ccccc4C)o3)c2C)c1	49*	-2	2
O=C(c1ccc2n[nH]nc2c1)N1C[C@@H](O)[C@H](N2CCOCC2)C1	0	0	-2
CCC(=O)N1CCc2cc(C(=O)Nc3ccccc3OC)ccc21	17	8	43*
COc1ccc(-n2c(SCC(=O)N3CCCC3)nc3n[nH]c(C)c3c2=N)cc1	-11	17	-4
CCn1c(CN2CCOCC2)nnc1SCC(=O)c1ccc(Br)cc1	-1	-14	-4
Cc1cccn2c(=O)c3cc(C#N)c(=O)n(-c4ccccc4[N+](=O)[O-])c3nc12	-71	39*	-22
CC(=O)C1=C(C)Nc2nc3ccccc3n2C1c1cccs1 (stereo not drawn)	49*	38*	22
Cn1c(CNC(=O)C2CCC2)nc2c1CN(S(=O)(=O)c1ccc(Cl)cc1)CC2	-8	-8	-3
O=C1COc2ccc(S(=O)(=O)N3CCCC(C(=O)N4CCOCC4)C3)cc2N1 (stereo not drawn)	3	9	9
SMILES	USP30 block	USP17 block	USP28 inh
Cc1ccc2cnn(CC(=O)N3CCc4ccccc43)c2c1	25	0	17
Cc1noc(C)c1CN1CCC(NC(=O)c2cc(Cl)ccc2F)C1 (stereo not drawn)	-5	-4	-3
COc1ccc([C@H]2C[C@@H](NC(=O)C3C4CCCCC43)CC[C@]23CCC(=O)N3)cc1OC (stereo partly drawn)	11	0	10
COc1ccc(C(C)=O)cc1COC(=O)c1ccccc1OCc1ccc(Cl)cc1Cl	.	5	.
COc1ccc(CN2CCC3(CC2)OCCc2cnc(C)nc23)c(OC)c1	32*	-17	-1
COc1ccc(-c2cnn3c2NC(=O)CC3C(=O)Nc2ccc3c(c2)OCO3)cc1 (stereo not drawn)	10	2	-6
CC(=O)Nc1ccc(C(=O)COc2ncnc3c2cnn3-c2ccccc2)cc1	-99	8	8
